Assay results published in PubChem BioAssay (NCI).
About 83,000 compounds went through this panel and 20% of them were active in at least one assay; those are over-represented in the sample as a whole.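 Percent growth is the endpoint: 0 to 100 indicates growth inhibition (40 means 60% inhibition), 0 means no net growth, and negative values indicate cell death.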 The source made the active and inactive calls. How the source made its calls: active means growth percent below 10; inactive means the rest.

What was measured:
Experiment in all cases: NCI-60 one-dose screen, 48 h (100 = growth as untreated, 0 = no growth, -100 = all killed)
SR leukemia = conditions: 10 µM unless noted
RPMI-8226 leukemia = conditions: 10 µM
OVCAR-8 ovarian = conditions: 10 µM unless noted
OVCAR-5 ovarian = conditions: 10 µM unless noted
OVCAR-4 ovarian = conditions: 10 µM unless noted
IGROV1 ovarian = conditions: 10 µM unless noted
OVCAR-3 ovarian = conditions: 10 µM unless noted
HS 578T breast = conditions: 10 µM unless noted
NCI/ADR-RES ovarian = conditions: 10 µM unless noted
BT-549 breast = conditions: 10 µM unless noted
MDA-MB-435 melanoma = conditions: 10 µM unless noted
SW-620 colon = conditions: 10 µM unless noted
MCF7 breast = conditions: 10 µM unless noted
HCT-116 colon = conditions: 10 µM unless noted
HCC-2998 colon = conditions: 10 µM unless noted
KM12 colon = conditions: 10 µM unless noted
SK-OV-3 ovarian = conditions: 10 µM
T-47D breast = conditions: 10 µM

Measured: growth

Cc1ccccc1-c1cc(-c2ccc(Br)s2)[nH]c(=O)c1C#N
inactive: SR leukemia 100% | RPMI-8226 leukemia 102% | OVCAR-8 ovarian 105% | OVCAR-5 ovarian 104% | OVCAR-4 ovarian 108% | IGROV1 ovarian 96.5% | OVCAR-3 ovarian 113% | HS 578T breast 96% | NCI/ADR-RES ovarian 98.5% | BT-549 breast 105% | MDA-MB-435 melanoma 103% | SW-620 colon 108% | MCF7 breast 92.3% | HCT-116 colon 93.3% | HCC-2998 colon 104% | KM12 colon 105%

CCCCCCCC/C=C\CCCCCCCCOc1cccc(CC(=O)NCC[N+](C)(C)C)c1
inactive: SR leukemia 59% | RPMI-8226 leukemia 61.9% | OVCAR-8 ovarian 85.9% | OVCAR-5 ovarian 51.8% | OVCAR-4 ovarian 88.6% | OVCAR-3 ovarian 99.4% | NCI/ADR-RES ovarian 103% | BT-549 breast 74.4% | MDA-MB-435 melanoma 91.5% | SW-620 colon 96.5% | MCF7 breast 90.8% | HCT-116 colon 75.2% | HCC-2998 colon 66.1% | KM12 colon 57.8%
active: IGROV1 ovarian 3.34%

FC(F)(F)Oc1ccc2c(c1)C[C@H]1C[C@@H](c3ccoc3)N2O1
inactive: SR leukemia 98.3% | RPMI-8226 leukemia 92.3% | OVCAR-8 ovarian 101% | OVCAR-5 ovarian 91.5% | SK-OV-3 ovarian 106% | IGROV1 ovarian 108% | OVCAR-3 ovarian 112% | NCI/ADR-RES ovarian 98.3% | T-47D breast 94.8% | BT-549 breast 112% | MDA-MB-435 melanoma 88.8% | SW-620 colon 110% | MCF7 breast 98.6% | HCT-116 colon 107% | HCC-2998 colon 97.5% | KM12 colon 103%

O=c1[nH]c(=S)c2c(n1CCCO)CCC2
inactive: SR leukemia 97% | RPMI-8226 leukemia 101% | OVCAR-8 ovarian 102% | OVCAR-5 ovarian 99.4% | OVCAR-4 ovarian 102% | IGROV1 ovarian 103% | OVCAR-3 ovarian 110% | HS 578T breast 99.8% | NCI/ADR-RES ovarian 103% | BT-549 breast 107% | MDA-MB-435 melanoma 97% | SW-620 colon 103% | HCT-116 colon 99.1% | HCC-2998 colon 108% | KM12 colon 105%

CCCCCCCCCCCCCCCC[N+]1(C)CCOCC1
inactive: OVCAR-8 ovarian 16.1% | OVCAR-5 ovarian 13.8% | OVCAR-4 ovarian 20.7% | HS 578T breast 16% | NCI/ADR-RES ovarian 94.9% | BT-549 breast 15.1% | MDA-MB-435 melanoma 26.9% | MCF7 breast 61.6% | HCT-116 colon 18.2% | HCC-2998 colon 13.9%
active: SR leukemia -29.4% | RPMI-8226 leukemia -33.9% | IGROV1 ovarian -43.1% | OVCAR-3 ovarian -5.72% | SW-620 colon 6.63% | KM12 colon -94.4%

CSC1=CC(=O)c2ccccc2C1=O
inactive: RPMI-8226 leukemia 44% | OVCAR-8 ovarian 46.8% | OVCAR-5 ovarian 103% | HS 578T breast 81.4% | NCI/ADR-RES ovarian 74% | BT-549 breast 92.3% | MDA-MB-435 melanoma 89.4% | HCC-2998 colon 107% | KM12 colon 71.9%
active: SR leukemia -33.5% | OVCAR-4 ovarian -34.7% | IGROV1 ovarian -75.7% | OVCAR-3 ovarian -96.2% | SW-620 colon -55.2% | HCT-116 colon -57%

O=S(=O)(Nc1ccccc1Cl)c1ccc(-c2cnc(C3CC3)o2)cc1
active: OVCAR-3 ovarian -32.1% | NCI/ADR-RES ovarian 8.53% | MDA-MB-435 melanoma -35.2%
inactive: SR leukemia 41.5% | RPMI-8226 leukemia 27.9% | OVCAR-8 ovarian 33.8% | OVCAR-5 ovarian 38.3% | OVCAR-4 ovarian 50% | IGROV1 ovarian 33.1% | BT-549 breast 49.5% | SW-620 colon 26.2% | MCF7 breast 15.7% | HCT-116 colon 22.3% | HCC-2998 colon 39.9% | KM12 colon 20.5%

CCN(CC)c1ccc2c(c1)OS(=O)(=O)N=C2
inactive: SR leukemia 93.3% | RPMI-8226 leukemia 104% | OVCAR-8 ovarian 107% | OVCAR-5 ovarian 99.9% | OVCAR-4 ovarian 97.9% | IGROV1 ovarian 97.5% | OVCAR-3 ovarian 114% | HS 578T breast 110% | NCI/ADR-RES ovarian 95.6% | BT-549 breast 95.7% | MDA-MB-435 melanoma 101% | SW-620 colon 103% | MCF7 breast 94.7% | HCT-116 colon 99.5% | HCC-2998 colon 114% | KM12 colon 113%

O=C(O)c1ccccc1Oc1cc(-c2ccco2)nc(OCCBr)n1
inactive: SR leukemia 102% | RPMI-8226 leukemia 123% | OVCAR-8 ovarian 103% | OVCAR-4 ovarian 98.5% | SK-OV-3 ovarian 103% | IGROV1 ovarian 106% | OVCAR-3 ovarian 105% | HS 578T breast 98.1% | NCI/ADR-RES ovarian 105% | T-47D breast 101% | BT-549 breast 92.1% | MDA-MB-435 melanoma 101% | SW-620 colon 105% | MCF7 breast 101% | HCT-116 colon 96.5% | HCC-2998 colon 107% | KM12 colon 95.6%

NS(=O)(=O)c1ccc(C(=O)N/N=C(\CS(=O)(=O)c2ccccc2)c2cc3cc(Br)ccc3o2)cc1
inactive: SR leukemia 127% | RPMI-8226 leukemia 98.3% | OVCAR-8 ovarian 75.2% | OVCAR-5 ovarian 99.8% | IGROV1 ovarian 92.5% | OVCAR-3 ovarian 94.5% | HS 578T breast 80.7% | NCI/ADR-RES ovarian 98% | T-47D breast 88.1% | BT-549 breast 101% | MDA-MB-435 melanoma 73% | SW-620 colon 94.6% | MCF7 breast 72.3% | HCT-116 colon 90.5% | HCC-2998 colon 94.2% | KM12 colon 85.6%
